# Where a name gives a salt, the structure may show the parent alone.
# Tests used:
# U-2932 [1] = assay: growth inhibition by drug alone (1 - RLU/untreated control) (fraction); higher = stronger inhibition; settings: 177Lu-lilotomab satetraxetan 0 ug/ml
# Summary of the method: (§1)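 Growth inhibition was calculated from RealTime-Glo RLU against untreated no-drug wells. Values equal 1 − RLU/mean of 48 untreated no-drug wells per plate, read daily from day 3 after 1 h at 37°C. RIVA and U-2932 cells, with or without 18 h pretreatment by a radiolabelled anti-CD37 antibody conjugate (~600 MBq/mg; 0.5 µg/ml RIVA, 1 µg/ml U-2932), were washed and plated at 3,000 cells/well on compound-printed plates at 10/100 nM (RIVA) or 10/1,000 nM (U-2932).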
# RIVA [2] = assay: as above; settings: 177Lu-lilotomab satetraxetan 0 ug/ml
# Summary of the method: as §1
# U-2932 [3] = assay: growth inhibition by drug plus 177Lu-lilotomab satetraxetan (1 - RLU/untreated control) (fraction); higher = stronger inhibition; settings: 177Lu-lilotomab satetraxetan 1 ug/ml
# Summary of the method: as §1
# RIVA [4] = assay: as above; settings: 177Lu-lilotomab satetraxetan 0.5 ug/ml
# Summary of the method: as §1
Structure (SMILES),"growth inhibition by drug alone (U-2932 [1]; 10 nM, time (day): 3)","growth inhibition by drug alone (U-2932 [1]; 10 nM, time (day): 4)","growth inhibition by drug alone (U-2932 [1]; 10 nM, time (day): 5)","growth inhibition by drug alone (U-2932 [1]; 10 nM, time (day): 6)","growth inhibition by drug alone (U-2932 [1]; 1000 nM, time (day): 3)","growth inhibition by drug alone (U-2932 [1]; 1000 nM, time (day): 4)","growth inhibition by drug alone (U-2932 [1]; 1000 nM, time (day): 5)","growth inhibition by drug alone (U-2932 [1]; 1000 nM, time (day): 6)","growth inhibition by drug alone (RIVA [2]; 10 nM, time (day): 3)","growth inhibition by drug alone (RIVA [2]; 10 nM, time (day): 4)","growth inhibition by drug alone (RIVA [2]; 10 nM, time (day): 5)","growth inhibition by drug alone (RIVA [2]; 10 nM, time (day): 6)","growth inhibition by drug alone (RIVA [2]; 100 nM, time (day): 3)","growth inhibition by drug alone (RIVA [2]; 100 nM, time (day): 4)","growth inhibition by drug alone (RIVA [2]; 100 nM, time (day): 5)","growth inhibition by drug alone (RIVA [2]; 100 nM, time (day): 6)","growth inhibition by drug plus 177Lu-lilotomab satetraxetan (U-2932 [3]; 10 nM, time (day): 3)","growth inhibition by drug plus 177Lu-lilotomab satetraxetan (U-2932 [3]; 10 nM, time (day): 4)","growth inhibition by drug plus 177Lu-lilotomab satetraxetan (U-2932 [3]; 10 nM, time (day): 5)","growth inhibition by drug plus 177Lu-lilotomab satetraxetan (U-2932 [3]; 10 nM, time (day): 6)","growth inhibition by drug plus 177Lu-lilotomab satetraxetan (U-2932 [3]; 1000 nM, time (day): 3)","growth inhibition by drug plus 177Lu-lilotomab satetraxetan (U-2932 [3]; 1000 nM, time (day): 4)","growth inhibition by drug plus 177Lu-lilotomab satetraxetan (U-2932 [3]; 1000 nM, time (day): 5)","growth inhibition by drug plus 177Lu-lilotomab satetraxetan (U-2932 [3]; 1000 nM, time (day): 6)","growth inhibition by drug plus 177Lu-lilotomab satetraxetan (RIVA [4]; 10 nM, time (day): 3)","growth inhibition by drug plus 177Lu-lilotomab satetraxetan (RIVA [4]; 10 nM, time (day): 4)","growth inhibition by drug plus 177Lu-lilotomab satetraxetan (RIVA [4]; 10 nM, time (day): 5)","growth inhibition by drug plus 177Lu-lilotomab satetraxetan (RIVA [4]; 10 nM, time (day): 6)","growth inhibition by drug plus 177Lu-lilotomab satetraxetan (RIVA [4]; 100 nM, time (day): 3)","growth inhibition by drug plus 177Lu-lilotomab satetraxetan (RIVA [4]; 100 nM, time (day): 4)","growth inhibition by drug plus 177Lu-lilotomab satetraxetan (RIVA [4]; 100 nM, time (day): 5)","growth inhibition by drug plus 177Lu-lilotomab satetraxetan (RIVA [4]; 100 nM, time (day): 6)"
COc1cc2ncnc(Nc3cccc(Br)c3)c2cc1OC,0.0352,0.0294,-0.0462,-0.213,-0.0358,-0.00581,-0.044,-0.226,-0.0227,0.0203,-0.0662,-0.376,-0.0939,-0.0578,-0.0794,-0.167,-0.0269,-0.00153,0.00885,0.0642,-0.0997,0.0384,0.0191,0.0515,0.308,0.458,0.483,0.516,0.349,0.482,0.487,0.467
OC[C@H]1O[C@@H](n2cnc3c2N=CNC[C@H]3O)C[C@@H]1O [Pentostatin],0.1,0.0372,-0.116,-0.114,-0.0219,-0.074,-0.147,-0.0984,0.0173,-0.0212,-0.109,-0.624,-0.427,-0.321,-0.314,-0.387,-0.00817,0.056,0.0512,0.0351,0.0728,0.0721,0.118,0.207,0.472,0.557,0.557,0.555,0.399,0.488,0.5,0.513
"Nc1ccccc1NC(=O)c1ccc(CNC(=O)OCc2cccnc2)cc1 [Entinostat (MS-275, SNDX-275)]",0.036,0.00325,0.00221,0.0268,0.833,0.861,0.874,0.887,-0.0286,-0.0282,-0.046,-0.113,0.288,0.217,0.174,0.114,0.053,0.0586,0.0668,0.217,0.855,0.89,0.908,0.928,0.486,0.568,0.585,0.591,0.604,0.62,0.628,0.595
CCC[C@H](NC(=O)/C(C#N)=C/c1cccc(Br)n1)c1ccccc1,0.109,0.0652,-0.0661,-0.128,0.0251,0.0639,-0.0194,-0.182,-0.0156,-0.0305,-0.179,-0.663,-0.455,-0.31,-0.323,-0.514,0.0639,0.1,0.129,0.098,0.0285,0.0599,0.115,0.183,0.529,0.596,0.601,0.61,0.35,0.448,0.465,0.478
NC(=O)c1ccc(I)c([N+](=O)[O-])c1 [Iniparib (BSI-201)],-0.0132,-0.0395,-0.0441,-0.012,-0.105,-0.0771,-0.0716,-0.0297,-0.235,-0.257,-0.288,-0.389,-0.378,-0.352,-0.395,-0.471,-0.0638,-0.00415,0.0467,0.129,-0.0685,-0.00507,0.0384,0.191,0.437,0.491,0.504,0.513,0.436,0.495,0.516,0.523
CC(C)(C#N)c1cc(Cn2cncn2)cc(C(C)(C)C#N)c1 [Anastrozole],0.105,0.0583,0.0212,-0.021,0.0109,0.046,-0.0146,-0.259,0.0128,-0.01,-0.0521,-0.213,-0.0495,-0.0262,-0.0644,-0.17,0.0156,0.039,0.0695,0.0754,-0.103,0.0124,-0.0136,-0.0141,0.481,0.583,0.593,0.583,0.423,0.506,0.523,0.499
CC[C@@]1(O)C(=O)OCc2c1cc1n(c2=O)Cc2cc3c(CN(C)C)c(O)ccc3nc2-1 [Topotecan HCl],0.427,0.494,0.544,0.586,0.952,0.969,0.977,0.981,0.45,0.629,0.715,0.801,0.689,0.808,0.85,0.882,0.403,0.516,0.604,0.67,0.97,0.978,0.983,0.985,0.802,0.878,0.913,0.944,0.814,0.883,0.91,0.931
O=C(CCCCCCC(=O)Nc1ccccc1)NO [Vorinostat (SAHA)],-0.0182,-0.0297,-0.0883,-0.201,0.818,0.762,0.691,0.615,-0.119,-0.189,-0.294,-0.432,-0.132,-0.192,-0.199,-0.285,-0.0269,0.0202,0.0234,0.0225,0.849,0.817,0.786,0.742,0.465,0.518,0.537,0.553,0.523,0.578,0.586,0.591
Cc1ccc(C(=O)Nc2ccc(CN3CCN(C)CC3)c(C(F)(F)F)c2)cc1C#Cc1cnc2cccnn12,-0.0855,-0.101,-0.212,-0.304,0.619,0.711,0.699,0.718,-0.13,-0.226,-0.275,-0.383,0.59,0.607,0.6,0.53,-0.1,-0.0253,0.0155,0.0448,0.74,0.819,0.844,0.883,0.39,0.475,0.499,0.509,0.689,0.752,0.77,0.788
COc1cc(N2CCC(N3CCN(C)CC3)CC2)ccc1Nc1ncc(Cl)c(Nc2ccccc2S(=O)(=O)C(C)C)n1,0.0279,0.0267,-0.0689,-0.173,0.411,0.377,0.328,0.37,-0.00616,-0.0284,-0.166,-0.627,-0.194,-0.141,-0.341,-0.647,-0.0224,0.0234,0.0221,0.0517,0.226,0.3,0.325,0.525,0.354,0.492,0.509,0.521,0.198,0.273,0.278,0.268
Nc1ccc(-c2ccc3ncc4ccc(=O)n(-c5cccc(C(F)(F)F)c5)c4c3c2)cn1 [Torin 2],0.465,0.318,0.24,0.244,0.937,0.963,0.974,0.981,0.402,0.267,0.158,-0.141,0.769,0.804,0.808,0.781,0.305,0.238,0.247,0.312,0.953,0.97,0.98,0.986,0.613,0.549,0.527,0.515,0.838,0.874,0.881,0.887
COc1ccc(/C=C\c2cc(OC)c(OC)c(OC)c2)cc1O [Combretastatin A4],0.967,0.973,0.979,0.983,0.965,0.975,0.981,0.985,0.953,0.965,0.971,0.975,0.924,0.936,0.954,0.964,0.971,0.978,0.983,0.986,0.965,0.979,0.985,0.988,0.964,0.976,0.98,0.984,0.936,0.949,0.963,0.971
O=C(O)C1(C(=O)O)CCC1.[NH2-].[NH2-].[Pt+2] [Carboplatin],0.0266,-0.0103,-0.0119,-0.000763,-0.0124,-0.0343,-0.0455,0.00969,-0.0898,-0.143,-0.162,-0.249,-0.121,-0.164,-0.182,-0.229,-0.0315,0.0327,0.0748,0.141,0.0161,0.0456,0.0793,0.221,0.458,0.519,0.538,0.54,0.528,0.554,0.565,0.569
C[C@]1(c2nc3c(C(N)=O)cccc3[nH]2)CCCN1 [ABT-888 (Veliparib)],-0.0659,-0.0358,-0.0424,0.0616,-0.0937,-0.0475,-0.078,-0.068,-0.145,-0.176,-0.216,-0.314,-0.198,-0.238,-0.247,-0.287,-0.0353,-0.0127,0.0158,0.166,-0.0568,0.0163,0.019,0.0852,0.338,0.488,0.516,0.518,0.307,0.418,0.442,0.427
O=C(Nc1cccc(Cl)c1)Nc1ncc(CCNc2ncnc3ccsc23)s1,0.0932,0.0546,0.111,0.319,0.16,0.209,0.218,0.355,0.0836,0.115,0.215,0.331,0.0102,0.0483,0.135,0.239,0.0766,0.0714,0.202,0.505,0.201,0.317,0.351,0.495,0.463,0.543,0.579,0.666,0.389,0.481,0.511,0.596

# From the supplement of paper PMC6897291
